According to PubChem BioAssay (EPA / NIEHS):
Values joined by “and” are separate entries in the source; they are usually repeats but may differ in a detail not shown here. Equal entries are not always repeated. Results filed as inconclusive are left out. Active and inactive are the calls of the source. How the source made its calls, unless noted: active means hit-call score of the fitted dose curve at least 0.9, where 1 is the maximum; inactive means score below 0.9.

Assays:
[1] = target: Retinoic acid receptor RXR-alpha (Homo sapiens) (UniProt P19793); assay: ATG_RXRa_TRANS: Attagene TRANS-FACTORIAL HepG2 Assay for human Retinoid X Receptor alpha (RXRa) (AID 2283012; active means hit-call score of the fitted dose curve at least 0.9, where 1 is the maximum)
Outline: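 Measures exogenous chimeric NR-GAL4 activity in transfected HepG2 liver cells after 24 h of dosing. Induced reporter mRNA was detected by RT-PCR with capillary electrophoresis, and gain of signal was analysed against DMSO.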

[2] = target: human Thyroid Receptor alpha (THRa1), THRA (gene 7067) (UniProt P10827); assay: ATG_THRa1_TRANS: Attagene TRANS-FACTORIAL HepG2 Assay for human Thyroid Receptor alpha (THRa1) (AID 2283014; active means hit-call score of the fitted dose curve at least 0.9, where 1 is the maximum)
Outline: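 HepG2 cells transiently transfected with chimeric NR-Gal4 and GAL4-UAS reporter units, dosed 24 h. Reporter mRNA quantified by RT-PCR, fluorescent labeling, HpaI digestion and capillary electrophoresis; gain-of-signal fit versus DMSO.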

[3] = target: human Retinoid X Receptor beta (RXRb), RXRB (gene 6257) (UniProt P28702); assay: ATG_RXRb_TRANS: Attagene TRANS-FACTORIAL HepG2 Assay for human Retinoid X Receptor beta (RXRb) (AID 2283013; active means hit-call score of the fitted dose curve at least 0.9, where 1 is the maximum)
Outline: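 Chimeric receptor-Gal4 activity was assessed in transiently transfected human HepG2 cells after 24 h exposure. Transcripts from GAL4-UAS reporters were quantified by fluorescent RT-PCR and capillary electrophoresis, with DMSO as negative control and baseline.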

[4] = target: human Vitamin D Receptor (VDR), VDR (gene 7421) (UniProt P11473); assay: ATG_VDR_TRANS: Attagene TRANS-FACTORIAL HepG2 Assay for human Vitamin D Receptor (VDR) (AID 2283022; active means hit-call score of the fitted dose curve at least 0.9, where 1 is the maximum)
Outline: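 HepG2 cells were transiently transfected with GAL4-UAS reporter units and a chimeric VDR-Gal4 construct, then dosed for 24 hours. Reporter mRNA was quantified by RT-PCR, fluorescent labeling, HpaI digestion and capillary electrophoresis; gain of signal analysed vs DMSO.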

[5] = read-out: E-selectin (Homo sapiens) (UniProt P16581); assay: BSK_3C_Eselectin: BioMAP Diversity Plus: 3C Assay for Eselectin Biomarker Activity (AID 2283015); settings: primary human endothelial cells (HUVEC); actives raise or lower the signal;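 further: cell surface E-selectin protein quantified by ELISA 24 h after dosing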
Outline: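 Primary human umbilical vein endothelial cells (3C system), read 24 h after compound addition; E-selectin measured by ELISA. Bidirectional curve fitting against DMSO baseline; cytotoxicity by parallel SRB total-protein staining.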

[6] = read-out: Interleukin-1 alpha (IL1a), IL1A (gene 3552); assay: BSK_BE3C_IL1a: BioMAP Diversity Plus: BE3C Assay for Interleukin-1 alpha (IL1a) Biomarker Activity (AID 2283016); settings: primary human bronchial epithelial cells; actives raise or lower the signal
Outline: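 Signal from IL-1a ELISA, taken 24 h after chemical dosing of human bronchial epithelial cells, is compared with DMSO as baseline using bidirectional curve fitting.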

[7] = read-out: Monocyte Chemoattractant Protein-1 (MCP1), CCL2 (gene 6347); assay: BSK_3C_MCP1: BioMAP Diversity Plus: 3C Assay for Monocyte Chemoattractant Protein-1 (MCP1) Biomarker Activity (AID 2283017); settings: primary human endothelial cells (HUVEC); actives raise or lower the signal
Outline: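 Human umbilical vein endothelial cells (3C system) exposed to chemicals for 24 h; MCP-1 quantified by ELISA against the DMSO baseline with bidirectional fitting, and parallel SRB staining used to assess cytotoxicity.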

[8] = read-out: Monocyte Chemoattractant Protein-1 (MCP1), CCL2 (gene 6347); assay: BSK_4H_MCP1: BioMAP Diversity Plus: 4H Assay for Monocyte Chemoattractant Protein-1 (MCP1) Biomarker Activity (AID 2283018); settings: primary human endothelial cells (HUVEC); actives raise or lower the signal
Outline: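 Endothelial cells from umbilical vein were treated with test chemical, then after 24 h MCP-1 levels were quantified by ELISA; endpoint values came from bidirectional fitting with DMSO as baseline of activity.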

[9] = read-out: Human Leukocyte Antigen - DR isotype (HLADR), HLA-DRA (gene 3122); assay: BSK_3C_HLADR: BioMAP Diversity Plus: 3C Assay for Human Leukocyte Antigen - DR isotype (HLADR) Biomarker Activity (AID 2283019); settings: primary human endothelial cells (HUVEC); actives raise or lower the signal
Outline: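 HUVEC monoculture, HLA-DR measured by ELISA 24 h after chemical dosing. Fitted bidirectionally against DMSO baseline; parallel SRB staining assessed cytotoxicity, with 3C proliferation read by SRB at 48 h.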

[10] = read-out: Interleukin-8 (IL8), CXCL8 (gene 3576); assay: BSK_3C_IL8: BioMAP Diversity Plus: 3C Assay for Interleukin-8 (IL8) Biomarker Activity (AID 2283020); settings: primary human endothelial cells (HUVEC); actives raise or lower the signal
Outline: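 Endothelial primary cells of human umbilical vein origin are dosed with chemical; after 24 h the IL-8 biomarker is measured by ELISA, and concentration–response is fitted in both directions versus DMSO.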

[11] = read-out: Monokine induced gamma interferon (MIG), CXCL9 (gene 4283); assay: BSK_3C_MIG: BioMAP Diversity Plus: 3C Assay for Monokine induced gamma interferon (MIG) Biomarker Activity (AID 2283021); settings: primary human endothelial cells (HUVEC); actives raise or lower the signal
Outline: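 Endothelial primary cells (human umbilical vein) are dosed with test chemical in the 3C system. MIG levels are measured by ELISA at 24 h and fitted in both directions relative to DMSO.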

[12] = BSK_3C_SRB: Viability Assessment in the BioMAP Diversity Plus: 3C Assay (AID 2283023); settings: primary human endothelial cells (HUVEC);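 further: fitted both ways against DMSO so a hit may be signal rise or drop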
Outline: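 Human umbilical vein endothelial cells in the 3C system, treated 24 h. Total protein measured by 0.1% sulforhodamine B staining after 10% TCA fixation, read at 560 nm; bidirectional fit versus DMSO.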

[13] = read-out: Matrix Metallopeptidase 1 (MMP1), MMP1 (gene 4312); assay: BSK_BE3C_MMP1: BioMAP Diversity Plus: BE3C Assay for Matrix Metallopeptidase 1 (MMP1) Biomarker Activity (AID 2283024); settings: primary human bronchial epithelial cells; actives raise or lower the signal
Outline: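 MMP1 signal, measured by ELISA after a 24 h chemical exposure of human primary bronchial epithelial cells, is analysed with bidirectional fitting using DMSO as negative control.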

[14] = read-out: Pselectin, SELP (gene 6403); assay: BSK_4H_Pselectin: BioMAP Diversity Plus: 4H Assay for Pselectin Biomarker Activity (AID 2283026); settings: primary human endothelial cells (HUVEC); actives raise or lower the signal
Outline: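 Endothelial primary cells (human umbilical vein) are dosed, incubated 24 h, and assayed for surface P-selectin by ELISA; responses in either direction are fitted relative to the DMSO negative control.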

[15] = BSK_4H_SRB: Viability Assessment in the BioMAP Diversity Plus: 4H Assay (AID 2283027); settings: primary human endothelial cells (HUVEC);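 further: cells exposed to compound for 24 h before staining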
Outline: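 Cytotoxicity read-out in primary human endothelial cells: after 24 h compound exposure, cells were TCA-fixed (10%), stained with 0.1% SRB and absorbance taken at 560 nm. Values fitted in both directions relative to DMSO.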

[16] = read-out: Thrombomodulin, THBD (gene 7056); assay: BSK_3C_Thrombomodulin: BioMAP Diversity Plus: 3C Assay for Thrombomodulin Biomarker Activity (AID 2283029); settings: primary human endothelial cells (HUVEC); actives raise or lower the signal
Outline: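 Endothelial cells from umbilical vein are dosed with test chemical and incubated 24 h. Thrombomodulin is then quantified by ELISA, with DMSO serving as negative control and activity baseline.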

[17] = read-out: Urokinase-type plasminogen activator receptor (uPAR), PLAUR (gene 5329); assay: BSK_4H_uPAR: BioMAP Diversity Plus: 4H Assay for Urokinase-type plasminogen activator receptor (uPAR) Biomarker Activity (AID 2283030); settings: primary human endothelial cells (HUVEC); actives raise or lower the signal
Outline: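 Human umbilical vein endothelial cells in the 4H system, 24 h after chemical dosing. Cell-surface uPAR measured by ELISA, fitted in both directions versus DMSO; cytotoxicity checked by SRB total protein in parallel cultures.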

[18] = BSK_3C_Vis: BioMAP Diversity Plus: 3C Assay for Morphology Visualization (AID 2283025); settings: primary human endothelial cells (HUVEC);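 further: fitted both ways so gain or loss versus DMSO counts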
Outline: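 Morphology read by light microscopy serves as a background control for the multiplexed 3C assay in human umbilical vein endothelial cells, taken 24 h after dosing, with DMSO as the negative control and bidirectional curve fitting.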

[19] = BSK_BE3C_SRB: Viability Assessment in the BioMAP Diversity Plus: BE3C Assay (AID 2283028); settings: primary human bronchial epithelial cells
Outline: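 Human bronchial epithelial primary cells in confluent culture, 24 h after chemical dosing; total protein by 0.1% SRB staining after 10% TCA fixation, read at 560 nm. Bidirectional fitting versus DMSO baseline.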

Measured: AC50

human Thyroid Receptor alpha (THRa1), THRA (gene 7067), sequence (P10827 whole entry, looked up, the tested form may be a part): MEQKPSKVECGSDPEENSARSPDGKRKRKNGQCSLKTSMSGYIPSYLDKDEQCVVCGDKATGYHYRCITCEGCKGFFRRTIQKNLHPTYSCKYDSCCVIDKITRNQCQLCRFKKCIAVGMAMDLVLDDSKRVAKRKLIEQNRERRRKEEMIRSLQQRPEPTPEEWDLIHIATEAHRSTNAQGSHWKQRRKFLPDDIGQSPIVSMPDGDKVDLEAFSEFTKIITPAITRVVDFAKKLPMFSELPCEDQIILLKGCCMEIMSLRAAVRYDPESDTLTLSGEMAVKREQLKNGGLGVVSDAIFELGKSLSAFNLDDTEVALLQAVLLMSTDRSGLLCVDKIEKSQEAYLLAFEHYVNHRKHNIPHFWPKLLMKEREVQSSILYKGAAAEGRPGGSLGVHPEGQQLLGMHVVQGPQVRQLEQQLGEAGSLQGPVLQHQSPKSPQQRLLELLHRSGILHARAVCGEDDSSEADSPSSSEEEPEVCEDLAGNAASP
human Retinoid X Receptor beta (RXRb), RXRB (gene 6257), sequence (P28702 whole entry, looked up, the tested form may be a part): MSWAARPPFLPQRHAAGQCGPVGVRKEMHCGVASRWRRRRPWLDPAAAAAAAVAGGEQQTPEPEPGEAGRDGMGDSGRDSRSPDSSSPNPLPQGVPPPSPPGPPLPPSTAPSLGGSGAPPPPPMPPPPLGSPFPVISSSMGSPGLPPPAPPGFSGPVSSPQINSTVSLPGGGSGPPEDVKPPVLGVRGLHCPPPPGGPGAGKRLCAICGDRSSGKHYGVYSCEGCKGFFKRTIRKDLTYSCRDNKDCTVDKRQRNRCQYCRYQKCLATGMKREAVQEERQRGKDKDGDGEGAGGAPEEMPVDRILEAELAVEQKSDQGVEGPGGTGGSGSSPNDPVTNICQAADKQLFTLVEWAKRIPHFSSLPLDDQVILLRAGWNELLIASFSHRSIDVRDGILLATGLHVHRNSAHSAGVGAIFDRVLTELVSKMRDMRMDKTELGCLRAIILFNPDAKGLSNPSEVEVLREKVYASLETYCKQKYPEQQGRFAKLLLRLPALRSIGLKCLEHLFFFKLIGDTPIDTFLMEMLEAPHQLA
E-selectin (Homo sapiens), sequence (P16581 whole entry, looked up): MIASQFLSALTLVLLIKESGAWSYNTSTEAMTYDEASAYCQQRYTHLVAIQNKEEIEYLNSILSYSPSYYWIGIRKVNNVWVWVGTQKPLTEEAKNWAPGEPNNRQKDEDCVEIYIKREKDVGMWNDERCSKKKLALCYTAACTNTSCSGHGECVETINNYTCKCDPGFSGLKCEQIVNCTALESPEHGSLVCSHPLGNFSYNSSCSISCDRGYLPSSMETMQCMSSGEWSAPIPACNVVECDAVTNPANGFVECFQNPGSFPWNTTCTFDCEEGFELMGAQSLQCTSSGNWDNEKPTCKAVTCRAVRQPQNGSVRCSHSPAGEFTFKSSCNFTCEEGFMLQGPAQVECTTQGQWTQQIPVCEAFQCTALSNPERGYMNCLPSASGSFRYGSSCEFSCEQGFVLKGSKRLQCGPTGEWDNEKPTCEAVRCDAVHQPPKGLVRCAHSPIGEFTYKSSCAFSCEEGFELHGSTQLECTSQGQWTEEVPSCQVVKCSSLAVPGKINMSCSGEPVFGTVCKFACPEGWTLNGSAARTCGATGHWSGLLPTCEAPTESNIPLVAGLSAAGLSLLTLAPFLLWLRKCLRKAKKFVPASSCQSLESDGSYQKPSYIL
Retinoic acid receptor RXR-alpha (Homo sapiens), sequence (P19793 whole entry, looked up, the tested form may be a part): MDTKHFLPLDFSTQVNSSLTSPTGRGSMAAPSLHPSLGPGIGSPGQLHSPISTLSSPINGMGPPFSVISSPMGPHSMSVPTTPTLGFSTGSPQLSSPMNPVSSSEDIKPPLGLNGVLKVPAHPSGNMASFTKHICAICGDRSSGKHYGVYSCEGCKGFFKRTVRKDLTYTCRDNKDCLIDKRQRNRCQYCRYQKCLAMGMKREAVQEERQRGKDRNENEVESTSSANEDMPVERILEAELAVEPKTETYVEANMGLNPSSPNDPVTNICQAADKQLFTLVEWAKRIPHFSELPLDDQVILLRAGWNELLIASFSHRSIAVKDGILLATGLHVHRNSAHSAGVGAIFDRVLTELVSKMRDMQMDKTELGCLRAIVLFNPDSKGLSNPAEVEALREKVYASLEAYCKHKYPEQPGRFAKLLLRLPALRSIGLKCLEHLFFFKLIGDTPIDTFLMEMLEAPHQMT
human Vitamin D Receptor (VDR), VDR (gene 7421), sequence (P11473 whole entry, looked up, the tested form may be a part): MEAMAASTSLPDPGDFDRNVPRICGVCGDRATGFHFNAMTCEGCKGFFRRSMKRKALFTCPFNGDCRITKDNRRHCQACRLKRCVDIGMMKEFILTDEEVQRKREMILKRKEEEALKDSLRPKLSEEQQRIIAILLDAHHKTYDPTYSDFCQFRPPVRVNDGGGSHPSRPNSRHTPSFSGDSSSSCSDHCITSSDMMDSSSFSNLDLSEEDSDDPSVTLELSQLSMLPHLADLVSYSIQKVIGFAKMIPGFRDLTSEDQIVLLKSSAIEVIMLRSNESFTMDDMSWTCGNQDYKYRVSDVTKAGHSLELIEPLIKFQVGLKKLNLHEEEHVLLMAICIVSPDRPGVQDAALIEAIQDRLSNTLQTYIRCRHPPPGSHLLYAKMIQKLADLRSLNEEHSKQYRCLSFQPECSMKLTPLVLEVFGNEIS

CCC(O)CO (stereo not given)
inactive: [1] | [2]

CCC(=O)/C=C/C1C(C)=CCCC1(C)C (stereo not given)
active: [3] 34.7 µM
inactive: [1] | [4]

Cc1ncc([N+](=O)[O-])n1C
inactive: [1] | [4]
active: [3] 100 µM

CC(=O)OCCC(C)CC(C)(C)C (stereo not given)
not listed: [2] | [18] | [19]
inactive: all other assays above

COC(=O)Cc1cccc2ccccc12
active: [3] 55.2 µM
inactive: [1] | [4]

CC(=O)c1c(C)cc(C(C)(C)C)cc1C
inactive: [1] | [2] | [4]
active: [3] 31.4 µM

CCOC(=O)c1ccccc1OC
inactive: [1] | [3] | [4]

CN(C)c1ccc(O)c2c1C[C@H]1C[C@H]3[C@H](N(C)C)C(=O)C(C(N)=O)=C(O)[C@@]3(O)C(=O)C1=C2O
inactive: [1] | [3] | [4]

O=C[C@@H](O)[C@H](O)[C@H](O)CO
inactive: [1] | [2]

CC(=O)O[C@]1(C(C)=O)CC[C@H]2[C@@H]3C[C@H](C)C4=CC(=O)CC[C@]4(C)[C@H]3CC[C@@]21C
active: [1] 2.91 µM | [3] 2.34 µM | [9] 10 µM | [13] 5.07 µM
not listed: [2] | [4] | [19]
inactive: all other assays above

CC(C)=CCC[C@H](C)CC=O
inactive: [1] | [3] | [2] | [4]

CCCCCCCCCCCCCC(=O)O
active: [3] 69.7 µM
inactive: [1] | [2] | [4]

C[Si](O[Si](C)(C)C)O[Si](C)(C)C
active: [3] 61.7 µM
inactive: [1] | [4]

CCC(=O)OCCC(C)CCC=C(C)C (stereo not given)
inactive: [1] | [3] | [4]

CN(C)C(=N)N=C(N)N
inactive: [1] | [2]

CCCc1ccccc1O
inactive: [1] | [2]

CCCc1c(OCCCOc2ccc(OCC(=O)O)cc2)ccc(C(C)=O)c1O
active: [3] 8.03 µM
inactive: [1] | [2] | [4]

C=CCOC(=O)CCC1CCCCC1
not listed: [3] | [18] | [19]
inactive: all other assays above

OC[C@H]1O[C@H](O[C@]2(CCl)O[C@H](CCl)[C@@H](O)[C@@H]2O)[C@H](O)[C@@H](O)[C@H]1Cl
not listed: [3] | [18]
inactive: all other assays above

Cc1ccccc1C=O
inactive: [1] | [3] | [2] | [4]

C[C@H]1C[C@H]2[C@@H]3CCC4=CC(=O)C=C[C@]4(C)[C@@]3(F)[C@@H](O)C[C@]2(C)[C@@]1(O)C(=O)COP(=O)(O)O
inactive: [1] | [3] | [4]

CCCCCCCCCOC(C)=O
inactive: [1] | [3] | [4]

Cc1ccc(C(=O)c2cc(O)c(O)c([N+](=O)[O-])c2)cc1
inactive: [1] | [3] | [2] | [4]

CN(C)CCCN
inactive: [1] | [3] | [2] | [4]

O=c1[nH]nnc2ccccc12
inactive: [1] | [2] | [4]

CC(C)Oc1ccccc1O
not listed: [2] | [3] | [4] | [19]
inactive: all other assays above

CCCC1CCC(=O)O1 (stereo not given)
inactive: [1] | [4]

CCCCCCOC(=O)CCCCC
inactive: [1] | [4]

Nc1cccc(S(=O)(=O)c2cccc(N)c2)c1
inactive: [1] | [2] | [4]

N#Cc1ccc(CC(=NNC(=O)Nc2ccc(OC(F)(F)F)cc2)c2cccc(C(F)(F)F)c2)cc1
not listed: [2] | [3] | [4] | [19]
inactive: all other assays above

CC(c1cc2ccccc2s1)N(O)C(N)=O (stereo not given)
inactive: [1] | [2] | [4]

CC(=O)[C@H]1CC[C@H]2[C@@H]3CC=C4C[C@@H](O)CC[C@]4(C)[C@H]3CC[C@]12C
active: [12] 11.1 µM and 7.02 µM
not listed: [2] | [3] | [4] | [18] | [19]
inactive: all other assays above
